# Reference: PubChem BioAssay AID623870 (Broad Institute, 2012)
# Screen size: about 390,000 compounds; about 2,600 (0.67%) were called active. Shown is part of a subset that was picked to be rich in actives. A number with no mark means an inactive call.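 The calls were made as follows: active = mean inhibition of replicates at least 50% and at least half of replicates each reaching 50%; inconclusive = half or more replicates reach 50% but mean below 50%; inactive = the rest.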
# Molecular target: Transforming acidic coiled-coil-containing protein 3 (Homo sapiens) (UniProt Q9Y6A5)
# Test: inhibitors of ARNT PAS-B binding to TACC3 – biochemical, AlphaScreen, single concentration, primary screen (AID 623870);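 also: 0% = complete ARNT plus TACC3 wells and 100% = ARNT alone without TACC3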
# Conditions: AlphaScreen His-ARNT PAS-B/GST-TACC3 binding, luminescence; at 9.99 µM; hits give high values; TACC3 fragment carries E629A point mutation
row,Compound,inhibition
1,Cc1coc2c1c(C)cc1oc(=O)c(CC(=O)NCC(=O)N[C@H](C(=O)O)C(C)C)c(C)c12,2.88%
2,C[C@@H]1CCCCO[C@H](CN(C)C(=O)Nc2cccc3ccccc23)[C@H](C)CN([C@@H](C)CO)C(=O)c2cc(NC(=O)CCCN(C)C)ccc2O1,14.2%
3,CC(=O)Nc1ccc2c(c1)C(=O)N(C)[C@H]1CC[C@@H](CC(=O)NCC3CC3)O[C@H]1CO2,-14.7%
4,CN1[C@@H]2c3ccc(C4=CCCCC4)c(=O)n3C[C@H]1[C@H](CO)[C@H]2C(=O)NCc1ccc(F)cc1,3.89%
5,COc1ccc(S(=O)(=O)Nc2ccc3c(c2)CC(=O)N([C@H](C)CO)C[C@H](C)[C@H](CN(C)CC2CC2)O3)cc1,-8.43%
6,Cc1cccc(NC(=S)N(CCN(C)C)C(C)c2ccco2)c1 (stereo not drawn),-28.1%
7,O=C(NCCCn1ccnc1)c1cc(Br)c(Br)s1,15.4%
8,CO[C@@H]1CN(C)C(=O)c2cc(NC(=O)C3CCC3)ccc2OC[C@H](C)N(Cc2ccccn2)C[C@H]1C,2.51%
9,C[C@H](CO)N1C[C@H](C)[C@H](CN(C)C(=O)Nc2cccc3ccccc23)Oc2ccc(NS(C)(=O)=O)cc2C1=O,-5.79%
10,CNC(=O)C(=O)N/N=C/c1ccccn1,57.1% (active)
11,Cc1ccc(CC2CC(=O)N(c3nc(C)cc(C)n3)C2=O)cc1 (stereo not drawn),-8.57%
12,Cc1ccccc1CSc1nnc(-c2ccccn2)n1N,54.4% (active)
13,O=S(=O)(N[C@@H]1CC[C@@H](CCn2cc(-c3ccccn3)nn2)O[C@@H]1CO)c1cccc(Cl)c1,69.9% (active)
14,CCN(CC)c1ccc(/C=N/NC(=O)CNC(=O)c2cccs2)cc1,-3.55%
15,CNC[C@@H]1Oc2ccc(NC(=O)CCC(F)(F)F)cc2C(=O)N([C@@H](C)CO)C[C@@H]1C,-4.46%
16,COc1ccc(S(=O)(=O)N(C)C[C@@H]2OCc3ccccc3-c3ccccc3C(=O)N([C@@H](C)CO)C[C@@H]2C)cc1,-0.955%
17,C[C@@H]1CCCCO[C@H](CN(C)C(=O)CCC(F)(F)F)[C@H](C)CN([C@H](C)CO)C(=O)c2cc(NC(=O)NC3CCCCC3)ccc2O1,-7.47%
18,Cc1nc2ccccc2c(=O)n1-c1ccc(NS(=O)(=O)c2ccc(F)cc2F)cc1,-1.59%
19,O=C(CCNC(=O)c1ccccc1)NN=Cc1ccc(Br)o1,0.9%
20,O=C(O)c1ccc(/C=N/Nc2nc(N3CCCCC3)nc(N3CCCCC3)n2)cc1,45% (active)
21,CCCC#Cc1ccc2c(c1)O[C@@H](CN(C)C(=O)CC)[C@@H](C)CN([C@H](C)CO)S2(=O)=O,5.6%
22,Cc1ccc(NC(=O)CSc2nn3c(=O)c(C)nnc3s2)cc1Cl,56.2% (active)

row,Compound,inhibition
1,C[C@H]1CN([C@@H](C)CO)C(=O)Cc2cc(NC(=O)Nc3cccc4ccccc34)ccc2O[C@@H]1CN(C)C,-6.19%
2,O=[N+]([O-])c1cc(Cl)cc(/C=N/NC(=S)Nc2cc(S(=O)(=O)N3CCOCC3)ccc2Cl)c1O,41.4%
3,Cc1cc(C(=O)OCC(=O)NCc2ccco2)c(C)n1-c1ccccc1,-8.94%
4,Cc1ccc(NC(=O)CSc2nnc(CNC(=O)c3ccccc3F)o2)cc1Cl,2.2%
5,COc1cccc(NC(=O)Nc2ccc3c(c2)C(=O)N(C)C[C@@H](OC)[C@H](C)CN(CC2CC2)[C@H](C)CO3)c1,-0.496%
6,CCCN(C)C[C@@H]1Oc2cc(C#CCc3ccccc3)ccc2S(=O)(=O)N([C@H](C)CO)C[C@@H]1C,1.97%
7,COCCNC(=O)C[C@H]1CC[C@@H]2[C@@H](COc3ccc(NC(=O)C4CCOCC4)cc3C(=O)N2C)O1,-6.26%
8,C[C@@H]1CN([C@H](C)CO)S(=O)(=O)c2ccc(C#CCN(C)C)cc2O[C@@H]1CN(C)C(=O)CN(C)C,-1.64%
9,O=C(COc1ccccc1F)Nc1nc(-c2ccccn2)cs1,69.7% (active)
10,O=C(CSc1ccc(-c2ccc(-n3cccn3)cc2)nn1)Nc1ccc([N+](=O)[O-])cc1,-19.4%
11,Cc1cc(C)nc(N/N=C/c2c(CO)cnc(C)c2O)n1,63% (active)
12,Cc1ccsc1/C=N/n1c(=S)[nH]nc(C)c1=O,65.9% (active)
13,Cc1ccc(S(=O)(=O)N(C)C[C@@H]2OCCCC[C@@H](C)Oc3ccc(NC(=O)C4CCCCC4)cc3C(=O)N([C@H](C)CO)C[C@H]2C)cc1,-8.72%
14,CCCC(NC(=O)c1ccco1)c1nc2ccccc2[nH]1 (stereo not drawn),-4.8%
15,C=CCNC(=S)N/N=C/c1ccc(C)s1,3.54%
16,CCOC(=O)C1CCN(S(=O)(=O)c2c(C)noc2C)CC1,-6.32%
17,O=C(OCC(=O)c1cccs1)c1ccc([N+](=O)[O-])o1,-2.19%
18,Oc1c(CN2CCN(c3ccc(F)cc3)CC2)cc(Cl)c2cccnc12,73.2% (active)
19,Cc1ccccc1Nc1nc(N)nc(CN2CCN(c3ccccn3)CC2)n1,86% (active)
20,CC1=NN(c2ccc(Cl)c(C(=O)O)c2)C(=O)/C1=C/c1ccc(-c2ccccc2[N+](=O)[O-])o1,29.2% (active)
21,C[C@@H]1CN([C@H](C)CO)C(=O)c2cc(NC(=O)Nc3ccc4c(c3)OCO4)ccc2O[C@@H]1CN(C)C(=O)Nc1ccc(F)cc1,14%
